# Changes are numbered by the printed parent chain.
# What was measured:
# Experiment in all cases: yeast three-hybrid, YBZ-1, SC-Leu-His + 0.5 mM 3-AT, 4 days
# Conditions in all cases: tags: N-Gal4 AD-HA kept; label: inside an RPR1-promoter hybrid RNA with tandem MS2 sites; ssRNA
# PUM1 PUF domain R6-QFR = molecular target: T1, PUM1 PUF domain R6-QFR (Homo sapiens, UniProt Q14671 828-1176, N1043Q;Y1044F;Q1047R)
# T1 sequence: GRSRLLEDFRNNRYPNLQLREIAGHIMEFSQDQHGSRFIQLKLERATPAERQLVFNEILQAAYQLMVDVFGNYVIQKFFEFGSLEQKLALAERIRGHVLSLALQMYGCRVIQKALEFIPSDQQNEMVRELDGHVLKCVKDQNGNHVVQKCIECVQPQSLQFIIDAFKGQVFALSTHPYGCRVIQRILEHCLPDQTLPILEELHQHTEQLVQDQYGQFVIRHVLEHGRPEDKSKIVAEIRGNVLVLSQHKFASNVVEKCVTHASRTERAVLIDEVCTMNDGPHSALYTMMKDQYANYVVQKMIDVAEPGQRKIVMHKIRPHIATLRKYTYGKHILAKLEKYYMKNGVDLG
# Summary of the method: (§1)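 Pumilio-1 PUF domain libraries, randomized (NNK) at the three base-contacting residues of each repeat, were co-expressed with matching RNA elements from a centromeric plasmid in strain YBZ-1 (LexA–MS2 coat fusion, HIS3 reporter). Transformants were plated on SC-Leu (input) and SC-Leu-His + 0.5 mM 3-AT (selection) for four days, and repeat regions were PCR-amplified and Illumina-sequenced. The interaction score is the log2 change in variant frequency from input to selection, with pseudocount 1 where absent.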
# PUM1 PUF domain R7-KRT = PUM1 PUF domain R7-KRT (Homo sapiens, UniProt Q14671 828-1176, S1079K;N1080R;E1083T)
# Summary of the method: as §1
# PUM1 PUF domain R1-KQN = PUM1 PUF domain R1-KQN (Homo sapiens, UniProt Q14671 828-1176, S863K;R864Q;Q867N)
# Summary of the method: as §1
# PUM1 PUF domain R5-RNR = PUM1 PUF domain R5-RNR (Homo sapiens, UniProt Q14671 828-1176, C1007R;R1008N;Q1011R)
# Summary of the method: as §1
# PUM1 PUF domain R5-RHI = PUM1 PUF domain R5-RHI (Homo sapiens, UniProt Q14671 828-1176, C1007R;R1008H;Q1011I)
# Summary of the method: as §1
# PUM1 PUF domain R4-SRW = PUM1 PUF domain R4-SRW (Homo sapiens, UniProt Q14671 828-1176, N971S;H972R;Q975W)
# Summary of the method: as §1
# PUM1 PUF domain R1-SWK = PUM1 PUF domain R1-SWK (Homo sapiens, UniProt Q14671 828-1176, R864W;Q867K)
# Summary of the method: as §1
# PUM1 PUF domain R1-KIR = PUM1 PUF domain R1-KIR (Homo sapiens, UniProt Q14671 828-1176, S863K;R864I;Q867R)
# Summary of the method: as §1
# PUM1 PUF domain R3-LRA = PUM1 PUF domain R3-LRA (Homo sapiens, UniProt Q14671 828-1176, C935L;Q939A)
# Summary of the method: as §1
# PUM1 PUF domain R5-QRS = PUM1 PUF domain R5-QRS (Homo sapiens, UniProt Q14671 828-1176, C1007Q;Q1011S)
# Summary of the method: as §1
# PUM1 PUF domain R4-LGM = PUM1 PUF domain R4-LGM (Homo sapiens, UniProt Q14671 828-1176, N971L;H972G;Q975M)
# Summary of the method: as §1
# PUM1 PUF domain R6-WHG = molecular target: T2, PUM1 PUF domain R6-WHG (Homo sapiens, UniProt Q14671 828-1176, N1043W;Y1044H;Q1047G)
# T2 sequence: T1 sequence with Q216W, F217H, R220G
# Summary of the method: as §1
# PUM1 PUF domain R6-RHQ = molecular target: T3, PUM1 PUF domain R6-RHQ (Homo sapiens, UniProt Q14671 828-1176, N1043R;Y1044H)
# T3 sequence: T1 sequence with Q216R, F217H, R220Q
# Summary of the method: as §1
# PUM1 PUF domain R3-APV = PUM1 PUF domain R3-APV (Homo sapiens, UniProt Q14671 828-1176, C935A;R936P;Q939V)
# Summary of the method: as §1
# PUM1 PUF domain R6-NFC = molecular target: T4, PUM1 PUF domain R6-NFC (Homo sapiens, UniProt Q14671 828-1176, Y1044F;Q1047C)
# T4 sequence: T1 sequence with Q216N, R220C
# Summary of the method: as §1
# PUM1 PUF domain R8-AFR = PUM1 PUF domain R8-AFR (Homo sapiens, UniProt Q14671 828-1176, N1122A;Y1123F;Q1126R)
# Summary of the method: as §1
# PUM1 PUF domain R8-SWR = PUM1 PUF domain R8-SWR (Homo sapiens, UniProt Q14671 828-1176, N1122S;Y1123W;Q1126R)
# Summary of the method: as §1
# PUM1 PUF domain R8-RYL = PUM1 PUF domain R8-RYL (Homo sapiens, UniProt Q14671 828-1176, N1122R;Q1126L)
# Summary of the method: as §1
# PUM1 PUF domain R8-KQR = PUM1 PUF domain R8-KQR (Homo sapiens, UniProt Q14671 828-1176, N1122K;Y1123Q;Q1126R)
# Summary of the method: as §1
# PUM1 PUF domain R3-NPV = PUM1 PUF domain R3-NPV (Homo sapiens, UniProt Q14671 828-1176, C935N;R936P;Q939V)
# Summary of the method: as §1
sequence,measurement,setting,value
GGCUAGAACUAGUGGAUCCCCCGGCGCCCGGCGGCUCGAGCCCGGGUAAGUGCAAAUAGUCUGCAUGCCGCCGGGCGCCAUGCCUGCAGGUCGACUCUAGAAAACAUG,binding signal,PUM1 PUF domain R6-QFR,4.65 log2 enrichment (interaction score)
GGCUAGAACUAGUGGAUCCCCCGGCGCCCGGCGGCUCGAGCCCGGGUAAGUCUAAAUAGUCUGCAUGCCGCCGGGCGCCAUGCCUGCAGGUCGACUCUAGAAAACAUG,binding signal,PUM1 PUF domain R7-KRT,4.64 log2 enrichment (interaction score)
GGCUAGAACUAGUGGAUCCCCCGGCGCCCGGCGGCUCGAGCCCGGGUAAGUGUAAAUGGUCUGCAUGCCGCCGGGCGCCAUGCCUGCAGGUCGACUCUAGAAAACAUG,binding signal,PUM1 PUF domain R1-KQN,2.83 log2 enrichment (interaction score)
GGCUAGAACUAGUGGAUCCCCCGGCGCCCGGCGGCUCGAGCCCGGGUAAGUGUCAAUAGUCUGCAUGCCGCCGGGCGCCAUGCCUGCAGGUCGACUCUAGAAAACAUG,binding signal,PUM1 PUF domain R5-RNR,3.17 log2 enrichment (interaction score)
same,binding signal,PUM1 PUF domain R5-RHI,4.97 log2 enrichment (interaction score)
GGCUAGAACUAGUGGAUCCCCCGGCGCCCGGCGGCUCGAGCCCGGGUAAGUGUAUAUAGUCUGCAUGCCGCCGGGCGCCAUGCCUGCAGGUCGACUCUAGAAAACAUG,binding signal,PUM1 PUF domain R4-SRW,0.88 log2 enrichment (interaction score)
GGCUAGAACUAGUGGAUCCCCCGGCGCCCGGCGGCUCGAGCCCGGGUAAGUUUAAAUAGUCUGCAUGCCGCCGGGCGCCAUGCCUGCAGGUCGACUCUAGAAAACAUG,binding signal,PUM1 PUF domain R7-KRT,4.19 log2 enrichment (interaction score)
GGCUAGAACUAGUGGAUCCCCCGGCGCCCGGCGGCUCGAGCCCGGGUAAGUGUAAAUCGUCUGCAUGCCGCCGGGCGCCAUGCCUGCAGGUCGACUCUAGAAAACAUG,binding signal,PUM1 PUF domain R1-SWK,2.68 log2 enrichment (interaction score)
same,binding signal,PUM1 PUF domain R1-KIR,4.83 log2 enrichment (interaction score)
GGCUAGAACUAGUGGAUCCCCCGGCGCCCGGCGGCUCGAGCCCGGGUAAGUGUUAAUAGUCUGCAUGCCGCCGGGCGCCAUGCCUGCAGGUCGACUCUAGAAAACAUG,binding signal,PUM1 PUF domain R5-RHI,5.86 log2 enrichment (interaction score)
GGCUAGAACUAGUGGAUCCCCCGGCGCCCGGCGGCUCGAGCCCGGGUAAGUGUAAGUAGUCUGCAUGCCGCCGGGCGCCAUGCCUGCAGGUCGACUCUAGAAAACAUG,binding signal,PUM1 PUF domain R3-LRA,4.29 log2 enrichment (interaction score)
GGCUAGAACUAGUGGAUCCCCCGGCGCCCGGCGGCUCGAGCCCGGGUAAGUGUAAAUAGUCUGCAUGCCGCCGGGCGCCAUGCCUGCAGGUCGACUCUAGAAAACAUG,binding signal,PUM1 PUF domain R4-SRW,3.2 log2 enrichment (interaction score)
same,binding signal,PUM1 PUF domain R5-QRS,1.57 log2 enrichment (interaction score)
same,binding signal,PUM1 PUF domain R4-LGM,3.11 log2 enrichment (interaction score)
same,binding signal,PUM1 PUF domain R6-WHG,3.76 log2 enrichment (interaction score)
same,binding signal,PUM1 PUF domain R6-RHQ,5.04 log2 enrichment (interaction score)
same,binding signal,PUM1 PUF domain R3-APV,3.39 log2 enrichment (interaction score)
same,binding signal,PUM1 PUF domain R6-NFC,3.34 log2 enrichment (interaction score)
same,binding signal,PUM1 PUF domain R6-QFR,7.93 log2 enrichment (interaction score)
same,binding signal,PUM1 PUF domain R5-RHI,3.02 log2 enrichment (interaction score)
same,binding signal,PUM1 PUF domain R8-AFR,3.56 log2 enrichment (interaction score)
same,binding signal,PUM1 PUF domain R8-SWR,6.3 log2 enrichment (interaction score)
same,binding signal,PUM1 PUF domain R8-RYL,5.73 log2 enrichment (interaction score)
GGCUAGAACUAGUGGAUCCCCCGGCGCCCGGCGGCUCGAGCCCGGGUAAGUGUGAAUAGUCUGCAUGCCGCCGGGCGCCAUGCCUGCAGGUCGACUCUAGAAAACAUG,binding signal,PUM1 PUF domain R5-QRS,3.7 log2 enrichment (interaction score)
GGCUAGAACUAGUGGAUCCCCCGGCGCCCGGCGGCUCGAGCCCGGGUAAGCGUAAAUAGUCUGCAUGCCGCCGGGCGCCAUGCCUGCAGGUCGACUCUAGAAAACAUG,binding signal,PUM1 PUF domain R8-KQR,2.27 log2 enrichment (interaction score)
same,binding signal,PUM1 PUF domain R8-AFR,3.34 log2 enrichment (interaction score)
same,binding signal,PUM1 PUF domain R8-SWR,5.3 log2 enrichment (interaction score)
same,binding signal,PUM1 PUF domain R8-RYL,5.95 log2 enrichment (interaction score)
GGCUAGAACUAGUGGAUCCCCCGGCGCCCGGCGGCUCGAGCCCGGGUAAGUGUAAUUAGUCUGCAUGCCGCCGGGCGCCAUGCCUGCAGGUCGACUCUAGAAAACAUG,binding signal,PUM1 PUF domain R3-APV,1.79 log2 enrichment (interaction score)
same,binding signal,PUM1 PUF domain R3-LRA,1.5 log2 enrichment (interaction score)
same,binding signal,PUM1 PUF domain R3-NPV,2.64 log2 enrichment (interaction score)

# Reference: PMC8384837, “Expanding the binding specificity for RNA recognition by a PUF domain”
